# From PubChem
# Compounds with a hit are over-represented: about 3.2% of the library has one in this group of screens.
# AmpC detergent: inhibitors of E. coli AmpC beta-lactamase with detergent | P00811 | AmpC hydrolysis of nitrocefin, absorbance 480 nm, 0.01% Triton | Potency, µM (top dose mostly 114 µM), for inactives: top-dose activity change, negative = inhibition, most hits filed as inhibitors | 0.041% of 370,000 active;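 further: 0% = no-compound wells and -100% = no-enzyme wells; nearly all actives have a fitted effect of over 25% in size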
# Target sequence (P00811 whole entry, looked up): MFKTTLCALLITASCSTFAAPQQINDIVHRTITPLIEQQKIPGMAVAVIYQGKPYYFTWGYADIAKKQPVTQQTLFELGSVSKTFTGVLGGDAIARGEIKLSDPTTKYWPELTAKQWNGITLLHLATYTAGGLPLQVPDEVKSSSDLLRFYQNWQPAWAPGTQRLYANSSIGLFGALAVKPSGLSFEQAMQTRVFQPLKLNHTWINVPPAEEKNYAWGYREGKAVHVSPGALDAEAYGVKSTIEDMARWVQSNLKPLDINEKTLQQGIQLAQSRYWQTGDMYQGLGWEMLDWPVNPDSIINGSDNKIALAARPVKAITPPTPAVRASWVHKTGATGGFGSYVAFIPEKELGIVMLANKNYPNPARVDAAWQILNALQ
#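 20 mM phosphate pH 7.0 + 0.01% (detergent screen) or 0.0001% Triton X-100; 5.3 nM AmpC reagent; cpd preinc 15 min RT; nitrocefin (800 uM stock) to start; A480 q20 s × 4 min; Activity was normalised to no-enzyme and no-compound control wells.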
# AmpC inh no detg: AmpC beta-lactamase inhibition without detergent; P00811; AmpC nitrocefin hydrolysis, absorbance 480 nm, 0.0001% Triton; Potency, µM (top dose mostly 57.1 µM), for the others: at the top dose activity change, negative = inhibition, actives largely listed as inhibitors; 0.52% of 330,000 active;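 further: plate controls were no compound for no effect and no enzyme for full effect; nearly all actives have a fitted effect of over 20% in size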
#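 AmpC (5.3 nM in the dispensed reagent) in 20 mM phosphate pH 7.0 with 0.01% (detergent screen) or 0.0001% Triton X-100 was preincubated with compounds for 15 min at room temperature. Nitrocefin was then added from an 800 uM solution, and hydrolysis was followed at 480 nm.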
# RE007 growth inh: less growth of the S. pombe RE007 Vpr strain. AID 651644. 0.21% of 360,000 active. S. pombe RE007 Vpr strain, BacTiter-Glo ATP luminescence, 24 h. Potency, µM (titrated, usually from 92.2 µM), without a hit: top-dose activity change, negative = less growth, most hits filed as inhibitors; active means well fitted falling curve with a large enough effect; inconclusive means small, poorly fitted or top-dose-only effect; inactive means no such curve, though single readings can be large or run the other way; further: nearly all actives have a fitted effect of over 50% in size
#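 Fission yeast RE007 carrying one integrated HIV-1 vpr copy, seeded at OD 0.01 in PMG+AL medium with 23 nL pinned compound. Grown 24 h at 30 degrees; viability read by BacTiter-Glo luminescence after 5 min.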
# AMA1-RON2 inh: inhibitors of Plasmodium falciparum AMA1-RON2 interaction. AlphaScreen AMA1-biotinylated RON2 peptide binding. Potency, µM (highest dose often 58.2 µM), inactives show top-dose activity change, negative = inhibition, actives largely listed as inhibitors. 0.2% of 360,000 active. AID 720542;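 further: 0% = vehicle wells and -100% = peptide control; nearly all actives have a fitted effect of over 45% in size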
#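 AMA1 (3D7) with his tag at 25 nM final met compounds first, then biotinylated RON2 peptide at 25 nM; detection used donor plus acceptor beads, 10 µg/mL apiece, read by AlphaScreen after 30 min at room temperature.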
# Sm TGR block: inhibitors of Schistosoma mansoni thioredoxin glutathione reductase; Potency, µM (highest dose often 114 µM), for the others: top-dose activity change, negative = inhibition, usual class: inhibitors; AID 485364; purified TGR, DTNB reduction, TNB absorbance 405 nm; 3% of 360,000 active; further: nearly all actives have a fitted effect of over 60% in size
#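 Kinetic colorimetric format: TGR-catalysed, NADPH-driven DTNB reduction monitored via TNB absorbance. Enzyme dispensed at 20 nM; compound exposure 15 min at room temperature before reaction start.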
# * hit, by the source's call; u = inconclusive; x = no result shown; ! = a repeat was not active; [ ] = dose if it differs, or a comment. Unless noted, the call rests on the fitted dose curve; in most records, active means well fitted curve in the direction sought with a large enough effect; inconclusive means small, poorly fitted or top-dose-only effect, or another doubt; inactive means no such curve, though single readings can be large; an effect the other way counts as inactive or inconclusive. Unless noted, on the % scale 0 is the no-effect control and ±100 the full control effect; potency means the concentration at half of the fitted maximal effect.
SMILES,AmpC detergent,AmpC inh no detg,RE007 growth inh,AMA1-RON2 inh,Sm TGR block
COc1cc(NC(=O)Cn2nc(C(F)(F)F)c3c2CCCC3)c(OC)cc1Cl,23%,x,x,x,10%
CC/C(=N\Nc1ccc([N+](=O)[O-])cc1[N+](=O)[O-])c1ccc(O)cc1,-4%,-59%,-16%,-23%,1%
Cc1ccc(S(=O)(=O)c2cc(OC(=O)c3ccco3)ccc2OC(=O)c2ccco2)cc1,-21%,13µM*,18%,-12%,-11%
CCCc1cc(-n2ccnc2C)n2c(nc3ccccc32)c1C#N,x,x,3%,0%,x
COc1ccc(/C=N/NC(=O)c2cc(O)c(O)c(O)c2)cc1Cn1cc([N+](=O)[O-])cn1,9%,-27%,0%,u,u
CC(C)SC1=NC(C)(C)C=C(/C=C/c2c(Cl)cccc2Cl)N1,2%,-22%,-16%,-2%,20µM*
O=C(CCc1nnc(Cc2ccc3c(c2)OCO3)o1)NC(c1ccccn1)C(F)(F)F (centres undefined),10%,17%,16%,0%,32µM*
CCOC(=O)/C=c1\s/c(=C(\C#N)C(N)=O)n(-c2ccccc2)c1=O,3%,-6%,25%,84%,10µM*
O=C(NCc1cccs1)c1ccc(CSc2nc3ccncc3n2Cc2ccccc2)cc1,2%,x,x,x,-9%
CCc1ccccc1NC(=O)NC1CCCCC1,5%,0%,-20%,0%,17%
Cc1ccc2nsnc2c1S(=O)(=O)N(Cc1ccco1)Cc1cc2cccc(C)c2[nH]c1=O,-10%,-27%,2%,-13%,u
Cc1cc(C)c2c(c1)c(C)cc1nnc(SCc3ccccc3C#N)n12,8%,x,x,x,-15%
CCN(Cc1ccc(OC)cc1)c1ccc(-c2nc(-c3ccncc3)no2)cc1[N+](=O)[O-],1%,x,x,x,-10%
CCN(CCCNC(=O)c1cc2c(=O)n(C)c3ccccc3c2s1)Cc1ccccc1,6%,x,x,x,-19%
COc1cccc(C2NC(=O)NC(O)(C(F)(F)F)C2C(=O)c2cccnc2)c1OC (centres undefined),-2%,-8%,-10%,-17%,22µM*
O=C(Nc1ccccc1Cl)C1CCN(c2nc3ccccc3nc2C(F)(F)F)CC1,-7%,x,x,x,1%
Oc1c(C(c2cccs2)N2CCN(c3ccccc3)CC2)ccc2cccnc12 (centres undefined),-2%,x,x,x,0.71µM*
O=S(=O)(c1cnc(Cl)c(Br)c1)N1CCc2ccccc21,10%,-20%,21%,-6%,18µM*
CCOC(=O)C1CCCN(C2CC(=O)N(c3ccc(C)c(C)c3)C2=O)C1 (centres undefined),4%,32%,28µM*,-2%,45µM*
Cc1ccccc1/C=N/Nc1ccc(Cl)nn1,-7%,-32%,8%,9%,40µM*
CC(C)Oc1ccc(CNC(=O)c2ccc(Cn3c(=O)c4cccn4c4cccnc43)cc2)cc1,-1%,x,x,x,0%
CN(C(=O)/C=C/c1ccc([N+](=O)[O-])s1)c1ccccc1,-5%,-12%,-26%,14%,11µM*
Cc1nnc(SCC2=C(C(=O)O)N3C(=O)C(NC(=O)Cn4nc(C(F)F)cc4C)C3SC2)s1 (centres undefined),-2%,-13%,8%,29%,40µM*
CCCN1C(=O)C(Cc2nc3ccccc3c(=O)n2-c2ccc(OC)cc2)c2cc(C)ccc21 (centres undefined),4%,x,x,x,-1%
Cc1ccc(S(=O)(=O)N(C)C)cc1NC(=S)Nc1ccc2cn[nH]c2c1,-12%,-21%,9%,24%,18µM*
O=C(NCC1CCCN(Cc2cccc(C(F)(F)F)c2)C1)c1ccc(F)cc1 (centres undefined),-2%,36%,-11%,0%,4%[57.1 µM]
O=C(CCl)N(c1ccccc1)C1CCS(=O)(=O)C1 (centres undefined),u,-23%,x,7%,22µM*
Cc1ccc2cc(CN(Cc3ccc4c(c3)OCO4)Cc3nnnn3Cc3ccco3)c(=O)[nH]c2c1C,0%,-2%,-4%,-4%,u
CCOc1ccccc1NC(=O)c1nc(S(=O)(=O)Cc2cccc(C)c2)ncc1Cl,-11%,-18%,4%,0%,7.1µM*
